# Assay results: PubChem BioAssay
# The source made the active and inactive calls.
# Experiments:
# [1] = compounds binding Alexa647 anti-His antibody – biochemical, small-molecule microarray, 635 nm fluorescence, artefact control for SMM control protein annotation, primary screen (AID 1128); conditions: higher = more signal;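 note: score merges feature fluorescence with signal-to-noise for each printed compound spot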
# [2] = test system: Human papillomavirus type 1a E7 protein (residues 1-88); assay: HPV1a E7 small-molecule binders, primary screen, biochemical, small-molecule microarray, residues 1-88, 635 nm (AID 1129); conditions: small-molecule microarray binding, fluorescence 635 nm; higher = more signal
# [3] = molecular target: Focal adhesion kinase 1 (Homo sapiens) (UniProt Q05397); assay: PTK2 protein binding on printed compound slides – biochemical, small-molecule microarray, 635/667 nm fluorescence, BSA, DTT, primary screen (AID 1130); conditions: 635 nm fluorescence, higher = more signal;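 note: composite of spot emission at 667 nm and signal to noise over triplicate slides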
# Sequence of Focal adhesion kinase 1 (Homo sapiens) (Q05397 whole entry, looked up): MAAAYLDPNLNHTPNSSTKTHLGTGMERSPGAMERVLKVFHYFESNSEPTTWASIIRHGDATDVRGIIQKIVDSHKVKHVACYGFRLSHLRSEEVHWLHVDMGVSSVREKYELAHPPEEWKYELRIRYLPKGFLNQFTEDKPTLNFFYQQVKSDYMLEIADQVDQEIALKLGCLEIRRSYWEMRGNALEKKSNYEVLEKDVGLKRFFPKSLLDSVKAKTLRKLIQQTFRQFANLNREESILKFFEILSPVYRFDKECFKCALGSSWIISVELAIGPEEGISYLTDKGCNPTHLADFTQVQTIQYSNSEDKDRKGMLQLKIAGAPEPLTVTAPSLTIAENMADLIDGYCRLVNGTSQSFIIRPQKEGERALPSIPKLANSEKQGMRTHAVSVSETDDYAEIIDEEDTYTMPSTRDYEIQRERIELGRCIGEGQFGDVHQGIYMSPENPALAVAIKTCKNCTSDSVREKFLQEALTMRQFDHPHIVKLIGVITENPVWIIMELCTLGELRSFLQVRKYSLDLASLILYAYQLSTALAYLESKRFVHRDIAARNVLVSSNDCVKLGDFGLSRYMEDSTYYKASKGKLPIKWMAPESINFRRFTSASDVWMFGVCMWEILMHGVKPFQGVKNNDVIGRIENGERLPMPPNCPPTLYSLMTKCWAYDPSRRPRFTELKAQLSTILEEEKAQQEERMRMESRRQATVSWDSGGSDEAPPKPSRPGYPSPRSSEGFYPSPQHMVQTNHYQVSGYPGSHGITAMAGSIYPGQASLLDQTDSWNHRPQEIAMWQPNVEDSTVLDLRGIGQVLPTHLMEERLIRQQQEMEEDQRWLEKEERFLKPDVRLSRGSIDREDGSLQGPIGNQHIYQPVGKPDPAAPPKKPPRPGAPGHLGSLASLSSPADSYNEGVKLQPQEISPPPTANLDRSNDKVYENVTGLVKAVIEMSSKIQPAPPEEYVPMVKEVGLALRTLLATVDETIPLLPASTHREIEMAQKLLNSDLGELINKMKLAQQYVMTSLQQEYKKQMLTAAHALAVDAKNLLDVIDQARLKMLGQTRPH
# [4] = test system: Fibrinogen (Alexa647-labelled); assay: Alexa647-fibrinogen binding to printed small molecules – biochemical, small-molecule microarray, 635/667 nm fluorescence, artefact control for SMM control-protein annotation, profiling panel (AID 1131); conditions: fibrinogen-A647 binding fluorescence, higher = more signal;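 note: z-score merges 667 nm fluorescence with per-spot signal-to-noise over triplicate slides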
# [5] = molecular target: Follistatin (Homo sapiens) (UniProt P19883); assay: FST protein binding to printed compounds – biochemical, small-molecule microarray, 635/667 nm fluorescence, primary screen (AID 1132); conditions: 635 nm fluorescence, higher = more signal
# Sequence of Follistatin (Homo sapiens) (P19883 whole entry, looked up): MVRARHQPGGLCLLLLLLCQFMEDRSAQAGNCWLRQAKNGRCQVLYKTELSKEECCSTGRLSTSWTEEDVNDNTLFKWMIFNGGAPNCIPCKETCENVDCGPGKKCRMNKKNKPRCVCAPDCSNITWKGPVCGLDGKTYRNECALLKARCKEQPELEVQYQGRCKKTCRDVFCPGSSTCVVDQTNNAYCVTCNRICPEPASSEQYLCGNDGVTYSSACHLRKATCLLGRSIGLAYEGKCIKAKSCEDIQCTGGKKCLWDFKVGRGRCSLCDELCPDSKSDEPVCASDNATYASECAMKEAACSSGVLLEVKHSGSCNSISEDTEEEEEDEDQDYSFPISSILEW
# [6] = molecular target: Fibroblast growth factor 2 (Homo sapiens) (UniProt P09038); assay: basic fibroblast growth factor binding to printed compounds – biochemical, small-molecule microarray, 635/667 nm fluorescence, primary screen (AID 1133); conditions: FGF2, fluorescence 635/667, higher = more signal
# Sequence of Fibroblast growth factor 2 (Homo sapiens) (P09038 whole entry, looked up): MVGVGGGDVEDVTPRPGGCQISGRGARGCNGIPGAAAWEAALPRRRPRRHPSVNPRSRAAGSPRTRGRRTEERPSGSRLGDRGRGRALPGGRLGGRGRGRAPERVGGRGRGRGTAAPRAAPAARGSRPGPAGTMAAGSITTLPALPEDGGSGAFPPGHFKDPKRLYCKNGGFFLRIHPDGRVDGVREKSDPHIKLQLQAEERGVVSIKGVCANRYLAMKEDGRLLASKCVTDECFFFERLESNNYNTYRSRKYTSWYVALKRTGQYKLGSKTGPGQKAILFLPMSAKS
# [7] = JC-1 mitochondrial potential readout, lung cancer cells – cell-based, A549, JC-1 fluorescence, basal, 24 h, 100 nL, profiling panel (AID 1138); conditions: higher = more signal;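 note: A549 lung adenocarcinoma cells under basal conditions with no added stimulus; test concentration not given here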
# Lefty1 = Lefty1 protein binding to printed compounds – biochemical, small-molecule microarray, 635/667 nm fluorescence, primary screen (AID 1139); conditions: fluorescence 635/667, higher = more signal
# [8] = test system: wheat germ agglutinin (Triticum aestivum), Alexa647-labelled; assay: Alexa647-WGA lectin binding to printed small molecules – biochemical, small-molecule microarray, 635/667 nm fluorescence, artefact control for SMM control-protein annotation, profiling panel (AID 1140); conditions: WGA-A647 binding, 635 nm fluorescence, higher = more signal;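 note: score merges 667 nm feature emission with signal to noise over triplicate slides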
# [9] = molecular target: Luciferin 4-monooxygenase (Photinus pyralis) (UniProt P08659); assay: inhibition of purified Photinus pyralis luciferase – biochemical, luminescence, purified enzyme, 2006 set, primary screen (AID 1141); conditions: purified firefly luciferase, SteadyGlo luminescence, 30 min; higher = more signal, called active from +8 up or from −8 down;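 note: cell-free assay with purified firefly luciferase at 100 ng per well in PBS; test concentration not given here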
# Sequence of Luciferin 4-monooxygenase (Photinus pyralis) (P08659 whole entry, looked up): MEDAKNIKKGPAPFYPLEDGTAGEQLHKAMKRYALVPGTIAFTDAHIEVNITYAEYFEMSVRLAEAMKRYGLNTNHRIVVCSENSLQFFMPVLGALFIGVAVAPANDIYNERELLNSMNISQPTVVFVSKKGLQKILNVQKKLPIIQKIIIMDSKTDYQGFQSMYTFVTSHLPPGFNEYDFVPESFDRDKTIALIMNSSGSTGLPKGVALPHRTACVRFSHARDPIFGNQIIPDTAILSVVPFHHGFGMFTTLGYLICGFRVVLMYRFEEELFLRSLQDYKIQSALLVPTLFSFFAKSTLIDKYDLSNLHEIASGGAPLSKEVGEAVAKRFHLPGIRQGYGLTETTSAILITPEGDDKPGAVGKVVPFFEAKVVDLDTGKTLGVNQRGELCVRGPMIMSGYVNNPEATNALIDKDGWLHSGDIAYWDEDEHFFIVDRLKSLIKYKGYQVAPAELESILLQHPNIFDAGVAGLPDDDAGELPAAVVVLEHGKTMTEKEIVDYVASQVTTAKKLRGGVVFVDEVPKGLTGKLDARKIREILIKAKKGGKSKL
structure (smiles),measurement,setting,value
CCOC(=O)[C@H](CC(C)C)NC(=O)CCC1CC(OC(=O)NCCc2ccc(F)cc2)CC2(CCCC(COC(=O)NCCc3ccc(Cl)cc3)O2)O1 (stereo not given in full),composite z-score,[1],0.704
same,composite z-score,[2],0.596
same,composite z-score,[3],0.688
same,composite z-score,[4],0.75
same,composite z-score,[5],0.692
same,composite z-score,[6],0.84
same,z-score,[7],-0.156
same,composite z-score,Lefty1,1.34
same,composite z-score,[8],0.61
same,z-score,[9],0.442 (inactive)
COC(=O)C1=C(C)N(Cc2ccccc2)[C@]23O[C@](C(=O)OC)(C(=O)N2[C@@H]1c1ccccc1)C(C(=O)OC)=C3C(=O)OC,composite z-score,[1],0.686
same,composite z-score,[2],0.653
same,composite z-score,[3],0.0309
same,composite z-score,[4],0.784
same,composite z-score,[5],0.732
same,composite z-score,[6],0.808
same,z-score,[7],-0.489
same,composite z-score,Lefty1,1.09
same,composite z-score,[8],-0.0964
same,z-score,[9],-0.371 (inactive)
C=C(C)C(=O)OCC1CN2[C@@H](CC[C@@H](C)[C@@H]2c2ccc(Br)cc2)C(=O)O1 (stereo not given in full),composite z-score,[1],0.0797
same,composite z-score,[2],0.281
same,composite z-score,[3],1.64
same,composite z-score,[4],0.794
same,composite z-score,[5],0.196
same,composite z-score,[6],0.192
same,z-score,[7],0.717
same,composite z-score,Lefty1,0.452
same,composite z-score,[8],0.0513
same,z-score,[9],-0.0906 (inactive)
CCCNC(=O)OC[C@H]1O[C@H](c2ccccc2)C=C[C@@H]1Oc1ccc(OC)cc1,composite z-score,[1],0.98
same,composite z-score,[2],0.0455
same,composite z-score,[3],-0.0038
same,composite z-score,[4],0.25
same,composite z-score,[5],-0.143
same,composite z-score,[6],-0.179
same,z-score,[7],-0.388
same,composite z-score,Lefty1,0.212
same,composite z-score,[8],-0.114
same,z-score,[9],-0.533 (inactive)
CCOC(=O)CCN1C(=O)[C@H]2[C@H]3[C@H](O)[C@H](O)CC(=NOCC(C)C)[C@H]3CC[C@H]2C1=O,composite z-score,[1],-0.0537
same,composite z-score,[2],-0.204
same,composite z-score,[3],-0.0454
same,composite z-score,[4],0.416
same,composite z-score,[5],-0.143
same,composite z-score,[6],-0.0435
same,z-score,[7],0.46
same,composite z-score,Lefty1,-0.0892
same,composite z-score,[8],0.293
same,z-score,[9],-0.562 (inactive)
COC(=O)[C@H]1[C@@H](O)[C@@]2(O)c3ccccc3O[C@@]2(c2ccccc2)[C@@H]1c1ccccc1,composite z-score,[1],0.434
same,composite z-score,[2],0.0845
same,composite z-score,[3],-0.257
same,composite z-score,[4],-0.842
same,composite z-score,[5],0.101
same,composite z-score,[6],0.352
same,z-score,[7],0.266
same,composite z-score,Lefty1,0.285
same,composite z-score,[8],1.01
same,z-score,[9],0.487 (inactive)
CC(=O)Nc1ccc([C@@H]2N[C@H](C(=O)O)CC[C@H]2C)cc1,composite z-score,[1],0.328
same,composite z-score,[2],0.557
same,composite z-score,[3],1.12
same,composite z-score,[4],0.669
same,composite z-score,[5],0.205
same,composite z-score,[6],0.284
same,z-score,[7],2.05
same,composite z-score,Lefty1,0.701
same,composite z-score,[8],-0.11
same,z-score,[9],-1.38 (inactive)
CC(C)=CCCC(C)=CCON=C1C[C@@H](O)[C@@H](O)[C@@H]2[C@@H]3C(=O)N(c4ccc(F)cc4F)C(=O)[C@@H]3CC[C@H]12,composite z-score,[1],1.33
same,composite z-score,[2],1.21
same,composite z-score,[3],0.631
same,composite z-score,[4],0.333
same,composite z-score,[5],0.705
same,composite z-score,[6],0.256
same,z-score,[7],-0.63
same,composite z-score,Lefty1,0.515
same,composite z-score,[8],0.335
same,z-score,[9],0.443 (inactive)
CO[C@H]1COC(=O)[C@@H]2CCCN2C(=O)CC=C[C@@H](C)[C@H](OC)COC(=O)[C@@H](OCc2ccccc2)C=C[C@@H]1C,composite z-score,[1],-0.228
same,composite z-score,[2],-1.15
same,composite z-score,[3],0.0122
same,composite z-score,[4],-0.557
same,composite z-score,[5],1.27
same,composite z-score,[6],1.02
same,z-score,[7],0.0486
same,composite z-score,Lefty1,1.5
same,composite z-score,[8],-0.83
same,z-score,[9],0.168 (inactive)
O=C1C[C@@H](O)[C@@H](O)[C@@H]2[C@@H]3C(=O)N(c4cccc(Oc5ccccc5)c4)C(=O)[C@@H]3CC[C@H]12,composite z-score,[1],-0.0123
same,composite z-score,[2],0.818
same,composite z-score,[3],-0.031
same,composite z-score,[4],0.345
same,composite z-score,[5],0.505
same,composite z-score,[6],0.31
same,z-score,[7],1.23
same,composite z-score,Lefty1,0.471
same,composite z-score,[8],0.268
same,z-score,[9],-0.275 (inactive)
COC(=O)[C@H](C)NC(=O)CCC1CC(OC(=O)NCc2ccc3c(c2)OCO3)CC2(CCCC(COC(=O)NCCc3ccccc3OC)O2)O1 (stereo not given in full),composite z-score,[1],0.911
same,composite z-score,[2],0.638
same,composite z-score,[3],-0.122
same,composite z-score,[4],0.626
same,composite z-score,[5],-0.0381
same,composite z-score,[6],-0.0304
same,z-score,[7],0.159
same,composite z-score,Lefty1,-0.0317
same,composite z-score,[8],0.817
same,z-score,[9],0.559 (inactive)
CCOC(=O)[C@H](CC(C)C)NC(=O)CCC1CC(OC(=O)NCc2cccc3ccccc23)CC2(CCCC(COC(=O)NCCC(C)C)O2)O1 (stereo not given in full),composite z-score,[1],-0.121
same,composite z-score,[2],0.572
same,composite z-score,[3],-0.394
same,composite z-score,[4],0.123
same,composite z-score,[5],0.364
same,composite z-score,[6],0.92
same,z-score,[7],0.652
same,composite z-score,Lefty1,0.606
same,composite z-score,[8],0.0877
same,z-score,[9],-0.0038 (inactive)
